Source: PubChem BioAssay AID493005 (National Center for Advancing Translational Sciences (NCATS), 2010)
Fewer than 10 of roughly 340,000 compounds were called active. The call rests on the fitted dose curve; in most records, active means well fitted inhibition curve with a large enough effect in the main read-out, with a control signal flat (not every such curve was filed as active); inconclusive means small, poorly fitted or top-dose-only effect, or effect the other way, or a change in a side signal; inactive means no such curve, though single readings can be large or run the other way. A selection follows.

Target: Tumor susceptibility gene 101 protein (Homo sapiens) (UniProt Q99816)
Sequence (Q99816 whole entry, looked up): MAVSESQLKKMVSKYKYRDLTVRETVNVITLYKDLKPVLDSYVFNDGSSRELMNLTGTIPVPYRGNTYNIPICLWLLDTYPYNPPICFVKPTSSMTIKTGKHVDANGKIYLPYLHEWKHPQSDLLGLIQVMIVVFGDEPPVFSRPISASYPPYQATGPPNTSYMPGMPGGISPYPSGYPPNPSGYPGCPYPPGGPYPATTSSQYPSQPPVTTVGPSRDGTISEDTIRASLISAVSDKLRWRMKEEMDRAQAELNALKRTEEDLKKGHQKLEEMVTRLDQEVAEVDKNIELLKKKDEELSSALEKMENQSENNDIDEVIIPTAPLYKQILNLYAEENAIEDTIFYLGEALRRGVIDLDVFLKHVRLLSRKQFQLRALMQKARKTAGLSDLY
Test: qHTS Assay for Iinhibitors of HIV-1 Budding by Blocking the Interaction of PTAP/TSG101; further: % of control where 0% means no effect
Conditions: Fluorescence polarization, FITC-PTAP peptide / Tsg101 binding; series mostly up to 115 µM; activity change, negative = inhibition: at the top concentration
From the text: NIH Molecular Libraries Probe Production Network [MLPCN] NIH Chemical Genomics Center [NCGC] MLPCN Grant: 1 R03 MH087464-01A1 PI Name: Dr. Eric Freed, NCI NCGC Assay Overview: Stages of the HIV-1 replication cycle, specifically virus assembly and release, provide underexploited targets for the development of novel antiviral inhibitors. The late stages of HIV-1 replication are mediated by the Gag precursor protein, Pr55Gag. Expression of Pr55Gag is both necessary and sufficient for the production of virus-like particles from Gag-expressing cells. The Gag protein hijacks key host proteins involved in endocytic machinery of the host cell to promote endosomal processing and viral budding. The budding process requires a direct interaction between a […] (PTAP) motif in the p6 domain of Gag and the cellular endosomal sorting protein known as Tsg101. In this way, the Gag PTAP motif promotes the host cells to recruit viral particles to the plasma membrane where the new viral particles are released, effectively turning the host cells into viral factories. A fluorescence anisotropy assay has been developed to quantitatively measure the PTAP-Tsg101 interaction which can be used to screen for inhibitors of this interaction.
NCGC Assay Protocol Summary: Two uL of the Tsg101 binding domain in buffer (10 mM HEPES pH 7.5; 0.15 M NaCl, 0.01% Tween 20; 3 mM EDTA;0.1 mM TCEP) was dispensed into Greiner black MB 1536-well plates (final concentration 10 uM). Then, 23 nL of compounds or DMSO were delivered to each well using a pin tool. Finally, 2 uL of a FITC-labeled peptide containing the PTAP motif (1) in the same buffer was dispensed (50 nM final concentration) and the binding was allowed to proceed for 20 min. at r.t. Fluorescent polarization was determined using FITC excitation and polarized emission filters on a Perkin Elmer Viewlux. Keywords: Tsg101, PTAP, Gag, HIV, fluorescent polarization, MLSMR, MLPCN, NIH Roadmap, qHTS, NCGC

Activity change, negative = inhibition, inactive:
Cc1nc2ccc(N)nc2nc1C -0.53%, C/C(=N\NC(=O)OC(C)(C)C)c1ccc[nH]1 -1.18%, O=C(CCN1C(=O)[C@H]2CC=CC[C@H]2C1=O)NCc1nc(-c2ccccc2)no1 -6.22%, CCc1nnc(NC(=O)CSc2nnc(COc3ccc(C#N)cc3)n2-c2ccccc2)s1 -10.6%, CCN(CCn1cccn1)Cc1cn[nH]c1-c1ccc(OC)cc1F 0.565%, CC1CN(Cc2nc3c(c(=O)n(C)c(=O)n3C)n2Cc2cccc(Cl)c2)CC(C)O1 (stereo not given) -3.91%, O=C(c1ccc(C(F)(F)F)cc1)C1CCCN(C(=O)c2csnn2)C1 (stereo not given) -0.106%, CN1CCC(N(C)C(=O)c2ccc(Cl)c(S(=O)(=O)Nc3ccc(Cl)cc3)c2)CC1 -3.3%, O=C(C[C@H]1C/C=C\C[C@@H](NC(=O)OCC2c3ccccc3-c3ccccc32)C(=O)O[C@@H](c2ccccc2)CNC1=O)N[C@H](CO)Cc1ccccc1 -5.62%, COc1cc(/C=C/c2ccc(/C=C/c3cc(OC)c(OC)c(OC)c3)cc2)cc(OC)c1OC -1.32%, CCOC(=O)c1ccc2[nH]c3c(c2c1)CCCC3NC=O (stereo not given) -3.47%, CCN1CCN(C(=O)Cn2nc(C)n3c(cc4c(OC)cccc43)c2=O)CC1 -6.31%, O=C(NCc1nnc(SCC(=O)N2CCC(Cc3ccccc3)CC2)o1)c1ccco1 -0.997%, CCN(CC)S(=O)(=O)c1ccc2[nH]c(=O)cc(C(=O)N(C)C3CCS(=O)(=O)C3)c2c1 (stereo not given) -4.05%, O=C(C1CCCO1)N(c1ccc(F)cc1)C1C=CS(=O)(=O)C1 (stereo not given) 0.363%, O=C(NCc1ccccc1)c1cccc(NC(=O)C2CCCCC2)c1 -6.8%, c1ccc(-c2nccc(-c3ccc(-n4cnc5ccccc54)cc3)n2)nc1 -1.99%, CCC(C)Sc1nc(C)nc2c1c(=O)n(C)c(=O)n2C (stereo not given) 0.253%, CCN(CC)C(=O)CSc1nc2ccccc2n1CC(=O)N1CCN(c2ccccc2OC)CC1 0.875%, CCOc1ccccc1NC(=S)C(=C([O-])c1ccc2c(c1)OCCO2)[n+]1ccc(CC)cc1 3.72%, O=C(CSc1nnc(-c2cccs2)n1Cc1ccco1)c1ccc2c(c1)OCO2 -3.06%, COC(=O)c1ccc(NC(=O)CSc2nncc3ccc(OC)c(OC)c23)cc1 -2.76%, Cc1noc(C)c1C(=O)NCCc1ccc(S(N)(=O)=O)cc1 -0.805%, O=C(CN1CCN(c2ccc(O)cc2)CC1)Nc1ccc(-c2ccccc2)cc1 -0.657%, CCN(C(=O)COC(=O)c1c(C)nn(-c2ccccc2)c1Cl)c1c(N)n(Cc2ccccc2)c(=O)[nH]c1=O -1.46%, COc1cccc(-c2nn(-c3ccccc3)cc2/C=C(\C#N)C(=O)NCCCn2ccnc2)c1 -4.69%, Nc1c(-c2cccc(Cl)c2)cnn1-c1cccc([N+](=O)[O-])c1 -1.6%, COc1ccc(CN2C(=O)CC(Cc3ccc(C)cc3)C2=O)cc1OC (stereo not given) 0.513%, C/C(=N\N=C(N)N)c1ccc(Cl)cc1 -1.16%, CC(C)Oc1ccc(C2NC(=O)NC2=O)cc1 (stereo not given) -6.43%, COC(=O)C1(S(=O)(=O)C2(C(=O)OC)CCCC2)CCCC1 0.594%, C=CCOC(=O)C1=C(C)N=C2SCCC(=O)N2C1/C=C/c1ccccc1OC (stereo not given) -5.89%, Cc1ccc(N(C(=O)CC2NC(=O)NC2=O)C2(C(=O)NC3CCCC3)CCCCC2)cc1 (stereo not given) -3.36%, O=S(=O)(NCCS(=O)(=O)N1CCN(c2ccccc2)CC1)c1ccc(F)cc1 -5.23%, Fc1ccc(-n2c(Cc3ccccc3)nnc2SCc2nc(-c3ccc(Cl)cc3)no2)cc1 -5.49%, N/C(=N\OC(=O)CCc1ccccc1)c1ccc(Cl)cc1 -1.88%, O=C(CN1CCN(Cc2ccccc2)CC1)NC(c1ccccc1)c1ccccc1 -0.0932%, O=C(O)c1[nH]c2ccccc2c1C(c1cccc(O)c1)c1c(C(=O)O)[nH]c2ccccc12 -5.64%, COCCCNCC(=O)Nc1sc(C)c(C)c1C(=O)OC 0%, CCn1c(SCC(=O)NC2=NCCS2)nnc1C(C)NC(=O)c1ccccc1F (stereo not given) -2.35%, Cc1ncc([N+](=O)[O-])n1CCOC(=O)c1ccc(Br)cc1 -6.42%, CC(C)(C)C(=O)Nc1cccc(-c2ccc[nH]2)n1 -4.49%, O=C(C/C(=N\NC(=O)c1ccccc1Br)C(F)(F)F)c1cccs1 -4.3%, COC(=O)[C@@]12CCCN1[C@H](c1ccc(-c3ccc(F)cc3)c(OC)c1)[C@H]1C(=O)N(C)C(=O)[C@H]12 -0.523%, C=C1c2c(Cl)ccc(O)c2C(O)=C2C(=O)[C@]3(O)C(O)=C(C(N)=O)C(=O)[C@@H](N(C)C)[C@@H]3[C@@H](O)C12 (stereo not given in full) -1.33%, Cc1ccc(C)c(OCCC(=O)OCC(=O)NC(=O)NCc2ccccc2)c1 -1.56%, COc1ccc(NC(=O)CSc2ccc(-c3ccco3)nn2)c(OC)c1 -8.49%, COC(=O)[C@]1(C)CCC[C@@]2(C)C3CC[C@]4(OC(C)=O)C[C@@]3(CCC21)CC4=NO (stereo not given in full) -6.61%, COc1ccc(C(=O)CCc2ccccc2O)c(OC)c1 0.644%, Cc1ccc(CNC(=O)CCC(=O)N2CC(C)Sc3ccccc32)cc1 (stereo not given) -0.171%, Cc1cc(C)cc(NC(=O)N2CCC(NC(=O)c3ccc(F)cc3)CC2)c1 -0.34%, Cc1ccc(CCCOC(=O)C[N+]2(C)CCCCC2)cc1 -0.238%, Cc1noc(C)c1S(=O)(=O)N1CCCC(C(=O)Nc2nccs2)C1 (stereo not given) -2.7%, CCCCNC1(C#N)CCN(Cc2ccccc2)CC1 -0.662%, O=C(NNC(=S)NCCCN1CCOCC1)c1ccncc1 -0.889%, CCOc1cc(CN2CCCC(CO)(Cc3ccc(F)cc3F)C2)ccc1OC (stereo not given) -0.505%, Cc1ccc2c(C)c(C(=O)N(C)CCC3CCCCO3)oc2c1C (stereo not given) -7.71%, CN(C)C(=O)c1ccc2c(c1)C1C3CCC(C3)C1C(c1ccccc1)N2 (stereo not given) -5.45%, O=C(CCC1CCCC1)N=C1SC2CS(=O)(=O)CC2N1Cc1ccccc1 (stereo not given) -1.15%, Cc1ccc(CN(N=Nc2nonc2N)c2nonc2N)c(C)c1 -0.109%, Cc1ccc(C(=O)O)cc1N1C(=O)CCCC1=O -3.92%, Cc1ccc(CN2CCN(c3ccccc3Cl)CC2)o1 -5.99%, CCCC(=O)Nc1nnc(CC(=O)OCC)s1 0.641%, COc1ccc(CCNCc2c(-c3ccccc3)n(C)c3ccccc23)cc1 -3.78%, COc1ccc(F)cc1S(=O)(=O)N1CCCCC1 -9.49%, O=[N+]([O-])c1ccc(C=Nc2ccc(Cl)cc2Cl)s1 -15%, CCOC(=O)c1nnn(-c2nonc2-n2cccc2)c1CN1CCC(C(=O)OCC)CC1 -0.451%, C=CCc1cccc2cc(C(=O)Nc3ccc(NC(C)=O)cc3)c(=O)oc12 1.25%, CCOC(=O)[C@@H]1[C@H]2COc3cc(OC)ccc3[C@H]2N2C(=O)N(c3ccc(F)cc3)C(=O)[C@]12C 0.494%, O=C(Cc1ccccc1)Nc1c(Cl)ccc2nsnc12 0.701%, CC(=O)c1ccc(NC(=O)C2CC(=O)Nc3nc4ccccc4n32)cc1 (stereo not given) 0.727%, CCOc1ccc(NC(=O)C/C(C)=N/NC(=O)Cc2cccs2)cc1 -5.5%, CN(CC(=O)NCCN1CCOCC1)S(=O)(=O)c1ccc(F)cc1 -0.493%, C/C(=N\NC(=O)CCn1nc(C)cc1C)C(C)(C)C -0.95%, O=C(Cc1ccc(NC(=O)C2CCCN(C(=O)CCc3ccccc3)C2)cc1)Nc1ccc(C(=O)N2CCOCC2)cc1 (stereo not given) -0.0955%, COc1ccc(-c2nc3c(s2)CCc2onc(-c4ccc(OC)cc4)c2-3)cc1 -0.28%, CC(=O)Nc1ccc(S(=O)(=O)N(CCc2ccccc2)CC(=O)N/N=C/c2ccc(C(=O)O)cc2)cc1 -6.47%, COc1cc(Cl)ccc1OCc1cc(C(=O)N(C)CCc2c(C)n[nH]c2C)no1 0.863%, CC(C)C[C@H](NC(=O)C1CC(=O)N(c2ccc3c(c2)OCCO3)C1)C(=O)NC1CCCC1 (stereo not given in full) 2.95%, COc1ccc(Cl)cc1NC(=O)CN(C)C(=O)CCCc1c[nH]c2ccccc12 -4.62%, CC(C)CC(CC(C)C)=NNC(=O)c1ccc(CSc2nncn2C)cc1 -0.775%, O=C(c1cc(-c2ccco2)nc2ccccc12)N(Cc1nnc(-c2ccc(Cl)cc2)o1)C1CC1 0.193%, CN(CC(=O)Nc1ccc(Cl)c(C(F)(F)F)c1)C(=O)CCC(=O)c1ccccc1 -4.75%, Cn1ncc(N2CCN(S(=O)(=O)c3ccc(Br)cc3)CC2)c(Cl)c1=O 1.01%, CC(C)OP(=O)(OC(C)C)C(Nc1ccccc1)c1cccc([N+](=O)[O-])c1 (stereo not given) -3.25%, CC(=O)N(c1ccc2oc(=O)sc2c1)S(=O)(=O)c1ccc(C)cc1 -5.77%, Clc1ccc(C[n+]2cc(-c3ccc(Cl)cc3)n3c2CCC3)cc1 0.956%, COC(=O)[C@@H]1C[C@@]2(O)[C@@H](O)[C@@H](O)[C@@H](O)C[C@H]2N1Cc1ccc(C)s1 0.0295%, COc1ccccc1NS(=O)(=O)c1ccc(C)c(C(=O)NNC(=O)c2csc(N3CCOCC3)n2)c1 -8.59%, CC(=O)OC1CCC2C3CCC4=C(CC(F)C(=O)C4)C3CCC12C (stereo not given) 0.416%, Cc1ccc(S(=O)(=O)N2CCCC2C(=O)NCc2ccco2)cc1 (stereo not given) -4.52%, CS(=O)(=O)N1CCCC(C(=O)N2CCOCC2)C1 (stereo not given) -5.04%, CCCN1C(=O)C(NC(C)=O)c2cc(OC)ccc21 (stereo not given) -3.66%, O=C(NC1CCCC1)C(c1ccc(N2CCOCC2)cc1)N(C(=O)c1ccco1)c1ccccc1F (stereo not given) 1.97%, O=C(Nc1ccccc1-c1nnn(CC(=O)N2CCCc3ccccc32)n1)c1cccc(Cl)c1 -0.614%, CC(C)C(O)C1CCN(Cc2nc(Cc3ccccc3Cl)no2)CC1 (stereo not given) 0.208%, O=C(Nc1ccc2c(c1)nc1n2CCCCC1)c1cc(S(=O)(=O)N2CCOCC2)ccc1Cl -2.8%, C=CCn1c(COc2ccc(F)cc2)nnc1SCC(=O)Nc1cccc(S(N)(=O)=O)c1 0.597%, CCc1c(O)nc(SCC(=O)Nc2ccccc2)n(C(C)CC)c1=O (stereo not given) -0.227%, COc1cc(OC)cc(C(=O)NNC(=O)Cc2cccs2)c1 -8.25%
